Screening results from PubChem BioAssay.
The list is not random: actives were taken first. Their share in the collection is about 27%.
sEH activator = activators of human soluble epoxide hydrolase | 91,000 compounds, 0.04% hits | P34913 | activation, % at 2 µM | AID 717 | purified human sEH enzymatic activity, activator screen; in the data active = activation above about 37%
CYP2C19 activ = increases human CYP2C19 enzyme activity; P33261; recombinant CYP2C19, luciferin-H EGE luminescence; active compounds read high; 0 = fully inhibited enzyme, 1 = untreated enzyme; activation factor at 5 µM; 96,000 tested, under 10 active;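 active = activation factor of at least 2 at 5 µM in the primary screen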
CYP2C19 inh = inhibitors of human CYP2C19; CYP2C19 Supersomes, luciferin-H EGE luminescence, 30 min; inhibition, % at 5 µM; 96,000 compounds, 21% hits;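 active = CYP2C19 inhibition above a set limit at 5 µM in the primary screen, cut at about 50% in these data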
sEH inhibitor = soluble epoxide hydrolase (human) inhibition; recombinant human sEH enzymatic activity assay; inhibition, % at 2 µM; 91,000 compounds, 0.34% hits; in the data active = inhibition above about 80%
CYP2C9 activ = activators of human CYP2C9 | recombinant CYP2C9, luciferin-H conversion, luminescence; active compounds read high; factor 1 = untreated enzyme, 0 = blocked | activation factor at 5 µM | 96,000 compounds, 1.4% hits | P11712;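 active = activation factor of 2 or more for CYP2C9 at a 5 µM dose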
Target sequence (P11712 whole entry, looked up): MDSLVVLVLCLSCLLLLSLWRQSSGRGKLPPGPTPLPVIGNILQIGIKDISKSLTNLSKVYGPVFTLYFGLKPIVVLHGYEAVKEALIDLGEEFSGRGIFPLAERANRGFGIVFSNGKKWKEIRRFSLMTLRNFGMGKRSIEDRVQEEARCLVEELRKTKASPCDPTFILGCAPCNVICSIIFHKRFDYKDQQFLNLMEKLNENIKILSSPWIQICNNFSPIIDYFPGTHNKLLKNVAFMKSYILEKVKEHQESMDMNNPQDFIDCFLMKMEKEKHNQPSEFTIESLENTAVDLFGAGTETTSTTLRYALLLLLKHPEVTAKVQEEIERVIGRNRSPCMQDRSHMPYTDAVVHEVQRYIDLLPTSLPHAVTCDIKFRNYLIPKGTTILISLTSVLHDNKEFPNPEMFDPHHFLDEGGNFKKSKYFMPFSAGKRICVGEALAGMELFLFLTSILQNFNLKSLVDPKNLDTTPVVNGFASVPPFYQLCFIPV
CYP2C9 inh = human CYP2C9 inhibition; P11712; CYP2C9 Supersomes, luciferin-H conversion, luminescence; 96,000 compounds, 20% hits; inhibition, % at 5 µM;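 active = blocking of liver enzyme CYP2C9 beyond about 50% at 5 µM, limit read from the data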
Numbers stand for hits; – = inactive; · = not tested or not shown.

SMILES	sEH activator	CYP2C19 activ	CYP2C19 inh	sEH inhibitor	CYP2C9 activ	CYP2C9 inh
COc1ccccc1-c1cc(C(=O)NCc2ccccc2)no1	–	–	–	–	2.8	–
c1ccc(Cn2nnnc2C(c2cccs2)N2CCc3ccccc3C2)cc1 (stereo not given)	·	–	92.4	·	–	70.5
O=C(C1CC(c2ccc(F)cc2)=NO1)N1CCCCC1 (stereo not given)	–	·	·	–	·	·
COC(=O)c1ccc(Cl)c(NS(=O)(=O)c2ccc3c(c2)OCCO3)c1	–	–	87	–	–	–
COc1nnc(-c2ccc(C)c(S(=O)(=O)NCCO)c2)c2ccccc12	–	–	–	–	–	–
Cc1ccc(S(=O)(=O)Nc2ccc3nc(C)sc3c2)cc1	–	–	–	–	–	79
COc1c(S(=O)(=O)N2CCCC2)ccc(Cl)c1Cl	–	–	88.5	–	2.4	–
O=C(NCc1cccnc1)c1ccc(CN2CCc3ccccc3C2)cc1	–	·	·	–	·	·
COc1ccccc1C1CC(c2ccccc2)Nc2ncnn21 (stereo not given)	–	–	87	–	–	–
Cn1cnc2cc(OC(=O)c3ccccc3)ccc21	–	–	–	–	–	–
Cc1nc2ccc(NC(=O)c3ccc(F)c(S(=O)(=O)N4CCOCC4)c3)cc2s1	–	–	–	–	–	–
Cn1nc(C(F)(F)F)c(C#N)c1N1CCN(c2ccc(F)cc2)CC1	–	–	78.3	–	–	82.1
CC(C)(C)C(=O)Nc1ccccc1N1CCN(C(=O)c2ccc(Cl)cc2)CC1	–	–	76	–	–	75
C=CCNC(=O)COC(=O)COc1ccc(Cl)cc1C	–	–	–	–	–	–
CC1=C(C(=O)OCc2ccc3c(c2)OCO3)C(c2ccc(Cl)cc2)NC(=O)N1 (stereo not given)	·	–	–	·	–	–
COc1ccc(Nc2nc3c(c(=O)n(C)c(=O)n3C)n2CCO)cc1	·	–	–	·	–	59.4
O=C(Nc1ccc(Nc2ccccc2)cc1)c1ccc(Br)o1	–	–	–	–	–	51
Cc1ccc(C(=O)/C=C/c2ccc3c(c2)OCO3)o1	–	–	54	–	–	–
CCOC(=O)N1CCN(C(=O)c2oc3ccc(S(=O)(=O)N4CCOCC4)cc3c2C)CC1	·	–	55.0	·	–	75.1
COC(=O)/C(=C(/F)Sc1cc(C)c(O)c(C)c1)C(F)(F)F	–	–	82	–	–	94
CC(C)CN1C(=S)SC(C)(C)C1n1oc(=O)n(-c2ccc(Cl)cc2)c1=O (stereo not given)	–	–	66.2	–	–	88.0
COc1ccc(S(=O)(=O)N2CCOCC2)c(Cl)c1Cl	–	–	70	–	4	–
Cc1ccc(N(C(=O)c2ccncc2)C2C=CS(=O)(=O)C2)cc1 (stereo not given)	–	–	–	–	–	–
CCN(CC)C(=O)CSc1nc(-c2cccs2)cc(-c2cccs2)c1C#N	–	·	·	–	·	·
Cc1ccc(S(=O)(=O)N2CC3(C)CN(S(=O)(=O)c4ccc(C)cc4)CC(C)(C2)C3)cc1	–	–	–	–	–	–
SMILES	sEH activator	CYP2C19 activ	CYP2C19 inh	sEH inhibitor	CYP2C9 activ	CYP2C9 inh
Cc1ccc(-c2nc(C#N)c(N3CCCCC3)o2)cc1	–	–	–	–	–	–
COC(=O)CCCC(=O)N1CCOCCN(C(=O)CCCC(=O)OC)CCOCC1	–	–	–	–	–	–
NC(=O)C1CCN(C(=O)C2CCN(S(=O)(=O)c3ccccc3)CC2)CC1	·	–	–	·	–	–
Cn1cnnc1SCC(=O)Nc1cccc(C(=O)O)c1	–	–	–	–	–	–
COc1ccc(S(=O)(=O)NCc2ccncc2)cc1OC	·	–	100.0	·	–	–
CC(=O)NC1CC2CCCC(C1)N2CC(=O)N1CCCc2ccccc21 (stereo not given)	–	·	·	–	·	·
CCN1C(=O)/C(=C/N(C)c2ccccc2)OC1=S	–	–	79	–	–	53
COc1ccc(Cl)cc1NC(=O)c1ccco1	–	–	–	–	4.2	–
Cc1ccc(S(=O)(=O)N(CC(=O)Nc2cccc(N(C)S(C)(=O)=O)c2)c2ccc(Cl)c(Cl)c2)cc1	–	–	80	–	–	100
CCSc1nc(N)c2c3c(sc2n1)CCC3	–	–	96.1	–	–	–
O=C(/C=C/C=C/c1ccccc1)CC1(O)C(=O)N(CCc2ccccc2)c2ccccc21 (stereo not given)	–	–	–	–	–	–
